Measurements from PubChem BioAssay (NCATS).
Results filed as inconclusive are left out. Active and inactive are the calls of the source. Unless noted, the call rests on the fitted dose curve; in most records, active means well fitted curve in the direction sought with a large enough effect; inconclusive means small, poorly fitted or top-dose-only effect, or another doubt; inactive means no such curve, though single readings can be large; an effect the other way counts as inactive or inconclusive.

Legend:
[1] = target: Lysosomal acid glucosylceramidase (Homo sapiens) (UniProt P04062); test: Glucocerebrosidase-p2 (AID 348; in the data active means potency below about 10 µM; further: potency means the concentration at half of the fitted maximal effect); conditions: purified GBA, blue fluorogenic substrate, 40 min
Chain of Lysosomal acid glucosylceramidase (Homo sapiens) (P04062 whole entry, looked up): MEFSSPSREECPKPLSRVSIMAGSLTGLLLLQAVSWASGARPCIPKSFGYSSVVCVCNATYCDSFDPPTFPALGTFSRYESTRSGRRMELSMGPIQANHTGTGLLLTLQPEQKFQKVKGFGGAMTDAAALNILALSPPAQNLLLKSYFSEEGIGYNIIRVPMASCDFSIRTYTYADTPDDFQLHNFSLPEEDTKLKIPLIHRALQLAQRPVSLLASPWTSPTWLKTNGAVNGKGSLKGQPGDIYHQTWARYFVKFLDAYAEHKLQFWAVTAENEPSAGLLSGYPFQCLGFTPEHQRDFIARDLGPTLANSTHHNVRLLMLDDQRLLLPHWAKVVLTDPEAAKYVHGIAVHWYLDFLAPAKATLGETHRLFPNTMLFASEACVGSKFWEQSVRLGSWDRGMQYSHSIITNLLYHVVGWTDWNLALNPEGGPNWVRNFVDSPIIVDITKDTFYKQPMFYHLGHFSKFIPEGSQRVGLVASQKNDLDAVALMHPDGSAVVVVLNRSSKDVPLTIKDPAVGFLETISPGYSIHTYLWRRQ
Outline: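 Normal human glucocerebrosidase (0.2 nM) with blue fluorogenic substrate (80 uM final) in citrate/phosphate pH 5.9 with 10mM sodium taurocholate, 0.01% tween-20; 40 min RT, NaOH/glycine stop; fluorescence Ex 365/Em 440; AC50 from a titration from 0.6 nM upwards.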

[2] = AP1 Signaling Pathway (AID 357; active means well fitted curve in either direction with a large enough effect, not every such curve was filed as active; further: on the % scale 0 is the no-effect control and ±100 the full control effect); conditions: ME-180 AP-1-bla reporter, EGF-induced, beta-lactamase ratio, 5 h; at 7.69 µM (top of the series) unless noted
Outline: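 ME-180 cells with beta-lactamase reporter under AP-1 response element, stimulated with EC50 EGF; compounds tested in titration series, 5 h at 37 °C. CCF4 substrate added 2.5 h at room temperature; 460/530 nm emission ratio gave %activity and AC50.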

[3] = target: Cytochrome P450 1A2 (Homo sapiens) (UniProt P05177); test: p450-cyp1a2 (AID 410; calls by dose curve; further: potency means the concentration at half of the fitted maximal effect); conditions: recombinant CYP1A2, luciferin-ME demethylation, luminescence; series mostly up to 57 µM
Chain of Cytochrome P450 1A2 (Homo sapiens) (P05177 whole entry, looked up): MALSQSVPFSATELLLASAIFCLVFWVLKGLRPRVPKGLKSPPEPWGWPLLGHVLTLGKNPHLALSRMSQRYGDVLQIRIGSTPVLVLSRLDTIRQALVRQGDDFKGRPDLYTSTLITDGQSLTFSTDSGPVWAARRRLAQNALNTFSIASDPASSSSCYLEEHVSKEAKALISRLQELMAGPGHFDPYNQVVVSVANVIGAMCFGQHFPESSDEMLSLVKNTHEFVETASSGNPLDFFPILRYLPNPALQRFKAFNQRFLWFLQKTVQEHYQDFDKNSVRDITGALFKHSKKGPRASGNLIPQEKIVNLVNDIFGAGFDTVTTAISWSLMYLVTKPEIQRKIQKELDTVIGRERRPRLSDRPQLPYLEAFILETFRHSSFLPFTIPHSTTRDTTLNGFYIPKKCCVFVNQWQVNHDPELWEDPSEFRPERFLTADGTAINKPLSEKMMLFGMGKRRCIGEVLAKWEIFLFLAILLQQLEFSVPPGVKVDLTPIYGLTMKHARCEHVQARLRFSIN
Outline: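 Read-out is luminescence from luciferin produced by CYP1A2 demethylation of Luciferin-ME (100uM, at Km). Detection reagent stopped the 60 min NADPH-dependent reaction; signals were normalized to 57 uM furafylline.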

[4] = NFAT Signaling Pathway (AID 444; active means well fitted curve in either direction with a large enough effect, not every such curve was filed as active;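 further: carbachol stimulus at about its EC50 of 1 µM final; on the % scale 0 is the no-effect control and ±100 the full control effect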); conditions: Jurkat NFAT-bla M1, carbachol, beta-lactamase ratio, 5 h; at 7.69 µM (top of the series) unless noted
Outline: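 Jurkat cells carrying an NFAT-driven β-lactamase reporter and co-transfected muscarinic M1 receptor were treated with compound plus carbachol (1 uM final, an EC50 level) for 5 h at 37 °C. CCF4 loading followed for 1 h at RT; 460/530 nm ratio gave %activity.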

[5] = Stat Signaling Pathway (AID 446; active means well fitted curve in either direction with a large enough effect, not every such curve was filed as active;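 further: ME-180 cervical cancer cells given 40 pM IL-6 alongside compound; SIE-controlled beta-lactamase reporter measured as 460/530 nm FRET emission ratio; on the % scale 0 is the no-effect control and ±100 the full control effect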); conditions: ME-180 (cervical carcinoma) SIE beta-lactamase reporter, IL-6 stimulated, 5 h; at 7.69 µM (top of the series) unless noted
Outline: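 Normalization used AC90 stimulation (300 pM IL-6) and AC90 inhibition (125 nM pan-JAK inhibitor at 40 pM IL-6). The underlying signal is SIE-driven beta-lactamase in ME-180 cells after 5 h IL-6 exposure with compound.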

[6] = target: Glucocorticoid receptor (Homo sapiens) (UniProt P04150); test: GR-GFP Redistribution (AID 450;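 active means compounds whose dose series gives a full or clear partial fitted curve of increased nuclear translocation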; further: potency means the concentration at half of the fitted maximal effect); conditions: U2OS GR-GFP nuclear translocation, laser cytometry, 2 h
Chain of Glucocorticoid receptor (Homo sapiens) (P04150 whole entry, looked up, the tested form may be a part): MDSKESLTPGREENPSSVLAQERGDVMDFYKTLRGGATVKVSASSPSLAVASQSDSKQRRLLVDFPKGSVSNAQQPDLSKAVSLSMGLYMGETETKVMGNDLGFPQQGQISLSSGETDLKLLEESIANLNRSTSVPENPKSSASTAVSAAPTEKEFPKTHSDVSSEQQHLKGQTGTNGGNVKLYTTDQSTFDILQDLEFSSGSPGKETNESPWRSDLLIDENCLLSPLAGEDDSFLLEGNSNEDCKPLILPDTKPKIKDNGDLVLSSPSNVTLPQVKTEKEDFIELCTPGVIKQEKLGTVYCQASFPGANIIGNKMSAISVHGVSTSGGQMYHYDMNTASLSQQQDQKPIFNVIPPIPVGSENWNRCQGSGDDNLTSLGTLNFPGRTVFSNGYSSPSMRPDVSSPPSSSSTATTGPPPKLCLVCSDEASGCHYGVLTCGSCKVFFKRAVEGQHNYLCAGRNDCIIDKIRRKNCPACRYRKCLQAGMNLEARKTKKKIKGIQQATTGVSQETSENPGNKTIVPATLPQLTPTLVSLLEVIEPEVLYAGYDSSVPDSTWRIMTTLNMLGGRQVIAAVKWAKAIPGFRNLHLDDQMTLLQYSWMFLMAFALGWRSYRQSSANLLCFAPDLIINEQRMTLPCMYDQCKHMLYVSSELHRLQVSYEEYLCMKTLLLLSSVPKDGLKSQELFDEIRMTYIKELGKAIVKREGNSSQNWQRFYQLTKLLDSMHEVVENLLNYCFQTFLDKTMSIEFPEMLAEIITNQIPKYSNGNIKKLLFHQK

[7] = target: Glucocorticoid receptor (Homo sapiens) (UniProt P04150); test: GR-EFC Redistribution (AID 451; calls by dose curve; further: potency means the concentration at half of the fitted maximal effect); conditions: CHO-K1 GR-EFC translocation, beta-gal luminescence, 2 h
Outline: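 CHO-K1 cells stably expressing nuclear-localized β-gal enzyme acceptor and GR fused C-terminally to the enzyme donor fragment; ligand-driven nuclear translocation restores β-gal by complementation. Compounds titrated up to 46 uM final, 2 h at 37 °C; luminescence read.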

[8] = target: Mitogen-activated protein kinase 10 (Mus musculus) (UniProt Q61831); test: JNK3 AlphaScreen Assay (AID 530; active means well fitted curve in either direction with a large enough effect, not every such curve was filed as active;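 further: kinase came from lysate of stimulated human HepG2 cells; signal reports phosphorylation of biotinylated GST-cJun 1-79 at Ser73 with 10 µM ATP; on the % scale 0 is the no-effect control and ±100 the full control effect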); conditions: JNK3 lysate, c-Jun phosphorylation; series mostly up to 57.1 µM
Outline: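 Biotinylated GST-cJun(1-79) served as substrate for JNK3 in HepG2 lysates stimulated with IL-1beta and TNF-alpha. ATP was 10 uM final, pH 7.6. Ser73 phosphorylation was quantified by AlphaScreen (680 nm excitation).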

[9] = target: Cytochrome P450 2C19 (Homo sapiens) (UniProt P33261); test: qHTS Assay for Inhibitors and Substrates of Cytochrome P450 2C19 (AID 899); conditions: recombinant CYP2C19, luciferin-H EGE luminescence; series mostly up to 57.1 µM; further: potency means the concentration at half of the fitted maximal effect; nearly all actives have a fitted effect of over 60% in size
Chain of Cytochrome P450 2C19 (Homo sapiens) (P33261 whole entry, looked up): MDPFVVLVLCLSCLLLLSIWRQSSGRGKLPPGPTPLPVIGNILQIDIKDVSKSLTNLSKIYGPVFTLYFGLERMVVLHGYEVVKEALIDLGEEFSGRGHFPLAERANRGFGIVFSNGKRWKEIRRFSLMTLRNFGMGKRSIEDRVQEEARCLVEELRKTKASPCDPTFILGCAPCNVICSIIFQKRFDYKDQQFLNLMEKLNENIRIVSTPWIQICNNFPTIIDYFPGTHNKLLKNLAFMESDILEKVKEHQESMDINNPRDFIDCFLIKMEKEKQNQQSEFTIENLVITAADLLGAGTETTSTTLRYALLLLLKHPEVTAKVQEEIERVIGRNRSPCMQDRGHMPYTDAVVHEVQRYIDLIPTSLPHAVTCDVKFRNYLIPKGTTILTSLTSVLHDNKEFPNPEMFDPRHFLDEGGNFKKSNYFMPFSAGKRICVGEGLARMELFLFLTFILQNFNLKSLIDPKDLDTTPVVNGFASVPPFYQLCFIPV
Outline: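 NADPH-dependent conversion of Luciferin-H EGE (10uM, at KM) by 5nM enzyme in 50mM KPO4, 60 min at 37C following 10 min compound preincubation. Stopped with luciferin detection buffer; luminescence read after 20 min.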

[10] = qHTS Assay for Lipid Storage Modulators (AID 1519; calls by dose curve); conditions: Drosophila S3 cells, BODIPY lipid droplet/cell ratio, laser cytometry, cells loaded with oleic acid; for activity change, negative = inhibition: at 57.5 µM (top of the series)
Outline: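 Cells seeded at 5,000 per well were treated with compounds over a concentration series and loaded with oleic acid (400 uM, as added). Lipid droplet fluorescence (488 nm excitation, 500-530 nm channel) was read by laser-scanning cytometry and normalized to 20 uM Triacsin C.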

[11] = target: Dual specificity protein kinase CLK4 (Homo sapiens) (UniProt Q9HAZ1); test: qHTS Assay for Inhibitors of CDC-like Kinase 4 (Kinase-Glo Assay) (AID 1770); conditions: recombinant Clk4, Kinase-Glo ATP depletion luminescence; series mostly up to 66.7 µM; further: nearly all actives have a fitted effect of over 65% in size; further: potency means the concentration at half of the fitted maximal effect
Chain of Dual specificity protein kinase CLK4 (Homo sapiens) (Q9HAZ1 whole entry, looked up): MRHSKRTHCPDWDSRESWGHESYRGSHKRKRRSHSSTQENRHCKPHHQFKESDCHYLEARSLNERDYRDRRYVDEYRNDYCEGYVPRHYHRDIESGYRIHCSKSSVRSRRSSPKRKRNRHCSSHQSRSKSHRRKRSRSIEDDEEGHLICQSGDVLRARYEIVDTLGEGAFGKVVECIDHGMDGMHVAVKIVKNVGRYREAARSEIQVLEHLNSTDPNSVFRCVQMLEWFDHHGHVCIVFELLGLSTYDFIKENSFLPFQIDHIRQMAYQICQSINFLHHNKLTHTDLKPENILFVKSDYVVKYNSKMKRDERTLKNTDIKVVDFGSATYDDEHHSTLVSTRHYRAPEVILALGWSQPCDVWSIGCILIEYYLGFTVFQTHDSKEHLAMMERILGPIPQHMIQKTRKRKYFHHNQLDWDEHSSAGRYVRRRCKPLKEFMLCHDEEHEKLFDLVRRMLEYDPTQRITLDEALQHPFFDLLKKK
Outline: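 Recombinant human Clk4 (25 nM) phosphorylated RS repeat peptide (100 uM) with 1 uM ATP in Tris pH 7.5/MgCl2/EGTA/DTT/Triton buffer for 4.5 h at room temperature. Residual ATP was quantified by Kinase-Glo luciferase luminescence.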

[12] = target: Dual specificity protein kinase CLK4 (Homo sapiens) (UniProt Q9HAZ1); test: qHTS Assay for Inhibitors of CDC-like Kinase 4 (ADP-Glo Assay) (AID 1771); conditions: recombinant CLK4, ADP-Glo luminescence; series mostly up to 80 µM; further: nearly all actives have a fitted effect of over 70% in size; further: potency means the concentration at half of the fitted maximal effect
Outline: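 In this ADP-Glo format, 1 uM ATP and 100 uM RS peptide served as substrates for 25 nM Clk4 in Mg2+/EGTA/DTT/Triton buffer; reactions ran 1 hr at room temperature before luminescent ADP quantification.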

[13] = target: Ubiquitin carboxyl-terminal hydrolase 1 (Homo sapiens) (UniProt O94782); test: Inhibitors of USP1/UAF1: Pilot qHTS (AID 504865); conditions: purified USP1/UAF1, Ub-rhodamine cleavage fluorescence; series mostly up to 54.9 µM;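 further: rhodamine fluorescence freed from ubiquitin-rhodamine substrate followed over time; top concentration of the series differs between compounds; on the % scale 0 is the no-effect control and ±100 the full control effect; nearly all actives have a fitted effect of over 35% in size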
Chain of Ubiquitin carboxyl-terminal hydrolase 1 (Homo sapiens) (O94782 whole entry, looked up): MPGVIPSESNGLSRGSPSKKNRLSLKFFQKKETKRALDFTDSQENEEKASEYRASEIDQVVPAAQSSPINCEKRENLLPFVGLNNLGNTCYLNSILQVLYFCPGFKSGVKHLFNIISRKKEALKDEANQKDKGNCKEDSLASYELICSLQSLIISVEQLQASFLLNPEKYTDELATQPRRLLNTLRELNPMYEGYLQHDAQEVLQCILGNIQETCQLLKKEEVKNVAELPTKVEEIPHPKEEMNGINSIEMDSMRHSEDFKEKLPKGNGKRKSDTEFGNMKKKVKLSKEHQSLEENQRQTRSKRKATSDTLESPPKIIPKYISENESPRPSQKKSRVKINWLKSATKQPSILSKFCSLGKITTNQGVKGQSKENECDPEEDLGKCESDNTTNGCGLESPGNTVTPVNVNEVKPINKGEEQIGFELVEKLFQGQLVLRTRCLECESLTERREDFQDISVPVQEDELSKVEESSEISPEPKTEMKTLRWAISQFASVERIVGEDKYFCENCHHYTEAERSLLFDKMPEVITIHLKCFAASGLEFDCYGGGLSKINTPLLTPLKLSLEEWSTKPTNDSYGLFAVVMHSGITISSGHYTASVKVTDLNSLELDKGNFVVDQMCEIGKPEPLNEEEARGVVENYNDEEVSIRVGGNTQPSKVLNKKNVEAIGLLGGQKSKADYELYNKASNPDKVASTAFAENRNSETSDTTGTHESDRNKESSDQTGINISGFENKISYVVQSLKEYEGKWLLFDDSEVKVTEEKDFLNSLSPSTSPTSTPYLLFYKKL
Outline: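 USP1/UAF1 complex (1nM) preincubated with compound 15 min at room temperature, then Ub-Rho substrate (150nM final) added. Fluorescence read kinetically at 480/540 nm, 6 reads every 60 seconds. Buffer: 50mM HEPES pH 7.8, 0.5mM EDTA, 0.1 mg/ml BSA, 1mM TCEP, 0.01% Tween-20.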

[14] = Primary qHTS for small molecule stabilizers of the endoplasmic reticulum resident proteome: Secreted ER Calcium Modulated Protein (SERCaMP) assay (AID 1508630); conditions: SH-SY5Y GLuc-SERCaMP (Gaussia luciferase released on ER calcium loss) secretion, thapsigargin, luminescence; series mostly up to 38.4 µM; further: on the % scale 0 is the no-effect control and ±100 the full control effect
Outline: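 The SH-SY5Y reporter protocol was run at 3 concentrations up to 38.3 uM (primary) or 11 concentrations (follow-up): 16 h compound, 100 nM thapsigargin for 4 h, then extracellular luciferase luminescence.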

[15] = target: 3',5'-cyclic-AMP phosphodiesterase 4B (Homo sapiens) (UniProt Q07343); test: qHTS Assay for Inhibitors of PDE-IV (AID 607; active means well fitted activation curve with a large enough effect in the main read-out, with a control signal flat, not every such curve was filed as active; further: % of control where 0% means no effect); conditions: HEK293 ACTOne CNG channel cells, membrane potential fluorescence; series mostly up to 22.9 µM
Chain of 3',5'-cyclic-AMP phosphodiesterase 4B (Homo sapiens) (Q07343 whole entry, looked up): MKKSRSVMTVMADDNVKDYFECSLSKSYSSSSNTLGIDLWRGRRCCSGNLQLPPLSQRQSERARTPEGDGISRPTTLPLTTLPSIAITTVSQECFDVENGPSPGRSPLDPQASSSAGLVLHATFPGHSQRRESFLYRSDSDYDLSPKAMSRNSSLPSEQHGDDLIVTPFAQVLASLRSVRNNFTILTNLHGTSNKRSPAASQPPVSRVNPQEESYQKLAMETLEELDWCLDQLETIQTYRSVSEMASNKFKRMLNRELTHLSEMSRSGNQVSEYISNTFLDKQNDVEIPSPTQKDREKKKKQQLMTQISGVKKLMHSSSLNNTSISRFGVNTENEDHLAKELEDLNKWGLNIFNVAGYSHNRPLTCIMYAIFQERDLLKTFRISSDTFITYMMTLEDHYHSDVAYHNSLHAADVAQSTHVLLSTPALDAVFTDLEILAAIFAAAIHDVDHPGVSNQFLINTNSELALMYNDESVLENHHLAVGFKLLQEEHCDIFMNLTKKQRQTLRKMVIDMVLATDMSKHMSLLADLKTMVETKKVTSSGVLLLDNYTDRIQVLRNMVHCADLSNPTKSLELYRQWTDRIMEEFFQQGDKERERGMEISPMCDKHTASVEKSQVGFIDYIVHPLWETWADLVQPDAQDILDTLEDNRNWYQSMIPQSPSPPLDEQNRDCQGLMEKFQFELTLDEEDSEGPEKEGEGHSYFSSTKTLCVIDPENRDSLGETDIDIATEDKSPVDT
Outline: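 HEK293 ACTOne cells with CNG channel (1000/well), endogenous PDE4; membrane potential dye, compounds up to 22.9 uM final. Fluorescence Ex 535/Em 590; RO 20-1724 (100 uM final) as reference.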

[16] = target: Cytochrome P450 3A4 (Homo sapiens) (UniProt P08684); test: qHTS Assay for Activators of Cytochrome P450 3A4 (AID 885); conditions: recombinant CYP3A4, Luciferin-PPXE luminescence, 60 min; series mostly up to 57.1 µM; further: nearly all actives have a fitted effect of over 65% in size
Chain of Cytochrome P450 3A4 (Homo sapiens) (P08684 whole entry, looked up): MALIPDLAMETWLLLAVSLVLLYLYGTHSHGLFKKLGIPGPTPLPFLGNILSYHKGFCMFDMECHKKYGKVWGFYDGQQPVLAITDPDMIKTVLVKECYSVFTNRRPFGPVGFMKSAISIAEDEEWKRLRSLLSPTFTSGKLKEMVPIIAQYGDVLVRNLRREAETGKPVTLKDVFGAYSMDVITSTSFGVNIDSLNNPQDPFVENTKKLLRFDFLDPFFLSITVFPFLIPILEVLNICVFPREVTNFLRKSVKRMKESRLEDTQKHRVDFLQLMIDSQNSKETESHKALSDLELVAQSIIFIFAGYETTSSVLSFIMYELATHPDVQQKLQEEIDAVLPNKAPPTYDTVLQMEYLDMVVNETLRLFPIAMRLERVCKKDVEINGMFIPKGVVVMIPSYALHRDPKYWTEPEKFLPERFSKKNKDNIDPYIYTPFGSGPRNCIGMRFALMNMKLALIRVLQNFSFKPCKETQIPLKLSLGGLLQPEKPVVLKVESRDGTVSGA
Outline: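 Human CYP3A4 dealkylates Luciferin-PPXE to luciferin, which luciferase detection converts to light. Substrate was at its KM (25uM), buffer 200mM KPO4, reaction 60 min at RT.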

[17] = target: Dual specificity protein kinase CLK4 (Homo sapiens) (UniProt Q9HAZ1); test: qHTS Assay for Inhibitors of CDC-like Kinase 4 (ADP-FP Assay) (AID 1795); conditions: Transcreener ADP fluorescence polarization; series mostly up to 50 µM; further: on the % scale 0 is the no-effect control and ±100 the full control effect; nearly all actives have a fitted effect of over 60% in size
Outline: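 Recombinant human Clk4 (6.25 nM) phosphorylated RS repeat peptide (100 uM) with 1 uM ATP in Tris pH 7.5/MgCl2/EGTA/DTT/Triton buffer for one hour. ADP was quantified by Transcreener competitive fluorescence polarization against an ADP calibration curve.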

[18] = measured here: cell count channel max response
[19] = measured here: lipid channel max response

Row | Compound | Potency [1] | activity change, negative = inhibition [2] | Potency [3] | activity change, negative = inhibition [4] | activity, negative = inhibition [5] | Potency [6] | Potency [7] | outcome [8] | Potency [9] | activity change, negative = inhibition [10] | max response [10, 18] [%] | max response [10, 19] [%] | Potency [11] | Potency [12] | Potency [13] | Potency [14] | Potency [15] | Potency [16] | Potency [17]
1 | Cc1nc2cncnc2n(Cc2ccccc2)c1=O | > 11.4 µM (inactive) | -13.3% (inactive) | 12.6 µM (active) | -2.35% (inactive) | -15.3% (inactive) | > 9.22 µM (inactive) | > 46 µM (inactive) | inactive | 0.158 µM (active) | 1.73% (inactive) | 12.6 | 8.3 | inactive | inactive | inactive | inactive |  |  | 
2 | Cn1c(=O)c(-c2ccccc2)nc2cncnc21 | > 11.4 µM (inactive) | -7.79% (inactive) | 0.631 µM (active) | -9.84% (inactive) | -4.68% (inactive) | > 9.22 µM (inactive) | > 46 µM (inactive) | inactive |  | 6.1% (inactive) | 8.5 | 16.6 | inactive |  | inactive | inactive | inactive | inactive | inactive
3 | COCCNc1nc(-c2ccccc2Cl)nc2ccccc12 | 11 µM (inactive) | -0.0888% (inactive) | 0.126 µM (active) | 7.18% (inactive) | -3.65% (inactive) | > 46 µM (inactive) | > 46 µM (inactive) | inactive |  | 3.23% (inactive) | 2.91 | 4.03 | 15.8 µM (active) | 8.91 µM (active) | inactive | inactive |  | inactive | 
